In ChEMBL document CHEMBL1157539, “Thousands of chemical starting points for antimalarial lead identification” (Nature, 2010):

Key:
Format in all cases: functional
Plasmodium falciparum [1] = experiment: GSK_TCMDC: Inhibition of Plasmodium falciparum 3D7 in whole red blood cells, using parasite LDH activity as an index of growth. Test compounds present at 2uM
Plasmodium falciparum [2] = experiment: GSK_TCMDC: Inhibition of Plasmodium falciparum Dd2 in whole red blood cells, using parasite LDH activity as an index of growth. Test compounds present at 2uM
HepG2 = experiment: GSK_TCMDC: Percent inhibition of human HepG2 cell line. Test compounds present at 10uM.

Compound	Inhibition (Plasmodium falciparum [1]) [%]	Inhibition (Plasmodium falciparum [2]) [%]	Inhibition (HepG2) [%]
Cc1cccc(Nc2nc3nonc3nc2Nc2cccc(Cl)c2Cl)c1C	91	95	88
NCc1cccc(-c2ccc(CNC3CCN(Cc4ccccc4)CC3)cc2)c1.O=C(O)C(F)(F)F	95	3	2
CCN1CCN(c2cc(C)c3cc(NC(=O)c4cccc(OC)c4)ccc3n2)CC1	99	15	5
CO/C(=C\C=C\c1cc2cc(Cl)c(Cl)cc2[nH]1)C(=O)NCCCN1CCCC[C@@H]1C	99	83	33
COc1ccc(C(=O)NCCCCN2CCC(c3ccc4c(c3OC)CCCC4)CC2)cc1-c1ccc(C(F)(F)F)cc1	100	56	67
CCc1cccc(OCC2CCCN(c3ccc(C(=O)NC4CC4)cn3)C2)c1 (stereo not drawn)	94	73	0
CC(C)c1cc2c(ccc3nc(N)nc(N)c32)[nH]1	93	4	49
CC(=O)c1cc(N2CCOCC2)ccc1N	91	43	7
CN1CCC(Oc2ccc(CN3CC[C@H](NC(=O)c4ccc(F)c(F)c4)C3)c3ccccc23)C1.O=C(O)C(F)(F)F (stereo partly drawn)	91	27	20
COc1ccc(-c2cccc(NC(=O)c3ccc(Cl)cc3)c2)cc1CNC(C)C.O=C(O)C(F)(F)F	100	44	53
O=C(Nc1ccc(Cl)cc1)Nc1nc2cc([N+](=O)[O-])ccc2[nH]1	100	6	0
